# In publication PMC11006913:
# Residue numbers refer to the chain shown, from its start.
# Columns and labels:
# Experiment in all cases: PBM; 200 nM protein, PBS
# Details in all cases: dsDNA, one strand shown
# NKX2-5 [1] = biological target: NKX2-5 (Homo sapiens, UniProt P52952 125-210, R139K)
# NKX2-4 [2] = biological target: T1, NKX2-4 (Homo sapiens, UniProt Q9H2Z4 175-261, P217L)
# T1 sequence: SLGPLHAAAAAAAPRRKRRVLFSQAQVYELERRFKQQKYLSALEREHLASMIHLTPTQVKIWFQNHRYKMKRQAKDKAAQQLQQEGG
# NKX2-4 [3] = biological target: T2, NKX2-4 (Homo sapiens, UniProt Q9H2Z4 175-261, T231S)
# T2 sequence: T1 sequence with L43P, T57S
# NKX2-4 [4] = biological target: T3, NKX2-4 (Homo sapiens, UniProt Q9H2Z4 175-261)
# T3 sequence: T1 sequence with L43P
# NKX2-6 [5] = biological target: T4, NKX2-6 (Homo sapiens, UniProt A6NCS4 118-204, R150C)
# T4 sequence: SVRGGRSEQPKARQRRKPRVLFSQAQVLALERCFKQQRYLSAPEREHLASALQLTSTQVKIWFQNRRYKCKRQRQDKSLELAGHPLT
# NKX2-6 [6] = biological target: T5, NKX2-6 (Homo sapiens, UniProt A6NCS4 118-204)
# T5 sequence: T4 sequence with C33R
# NKX2-4 [7] = biological target: T6, NKX2-4 (Homo sapiens, UniProt Q9H2Z4 175-261, R246Q)
# T6 sequence: T1 sequence with L43P, R72Q
# NKX2-6 [8] = biological target: T7, NKX2-6 (Homo sapiens, UniProt A6NCS4 118-204, F151L)
# T7 sequence: T4 sequence with C33R, F34L
# NKX3-2 [9] = biological target: NKX3-2 (Homo sapiens, UniProt P78367 192-278, P234S)
# NKX2-5 [10] = biological target: NKX2-5 (Homo sapiens, UniProt P52952 125-210)
# NKX3-2 [11] = biological target: NKX3-2 (Homo sapiens, UniProt P78367 192-278)
# NKX3-2 (Homo sapiens, UniProt P78367 192-278), sequence (P78367 192-278): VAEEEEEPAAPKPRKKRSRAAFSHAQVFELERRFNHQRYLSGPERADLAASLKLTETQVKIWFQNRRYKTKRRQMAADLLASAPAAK
# NKX2-5 (Homo sapiens, UniProt P52952 125-210), sequence (P52952 125-210): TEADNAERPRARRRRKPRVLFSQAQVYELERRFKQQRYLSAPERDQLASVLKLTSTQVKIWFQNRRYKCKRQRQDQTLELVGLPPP
# NKX2-5 (Homo sapiens, UniProt P52952 125-210, R139K), sequence (P52952 125-210 R139K): as the sequence (P52952 125-210) above, with R15K counted along it
# NKX3-2 (Homo sapiens, UniProt P78367 192-278, P234S), sequence (P78367 192-278 P234S): as the sequence (P78367 192-278) above, with P43S counted along it
Sequence,binding signal (NKX2-5 [1]),binding signal (NKX2-4 [2]),binding signal (NKX2-4 [3]),binding signal (NKX2-4 [4]),binding signal (NKX2-6 [5]),binding signal (NKX2-6 [6]),binding signal (NKX2-4 [7]),binding signal (NKX2-6 [8]),binding signal (NKX3-2 [9]),binding signal (NKX2-5 [10]),binding signal (NKX3-2 [11])
ATAAGTGG,"13.2 upbm affinity estimate (log intensity, higher = more binding, comparable within an allelic series)","12.8 upbm affinity estimate (log intensity, higher = more binding, comparable within an allelic series)","13.2 upbm affinity estimate (log intensity, higher = more binding, comparable within an allelic series)","12.7 upbm affinity estimate (log intensity, higher = more binding, comparable within an allelic series)","12.4 upbm affinity estimate (log intensity, higher = more binding, comparable within an allelic series)","13.9 upbm affinity estimate (log intensity, higher = more binding, comparable within an allelic series)","13.3 upbm affinity estimate (log intensity, higher = more binding, comparable within an allelic series)","11.4 upbm affinity estimate (log intensity, higher = more binding, comparable within an allelic series)","13.1 upbm affinity estimate (log intensity, higher = more binding, comparable within an allelic series)","13.1 upbm affinity estimate (log intensity, higher = more binding, comparable within an allelic series)","13.1 upbm affinity estimate (log intensity, higher = more binding, comparable within an allelic series)"
AAGTGGAT,"12.5 upbm affinity estimate (log intensity, higher = more binding, comparable within an allelic series)","12.5 upbm affinity estimate (log intensity, higher = more binding, comparable within an allelic series)","12.8 upbm affinity estimate (log intensity, higher = more binding, comparable within an allelic series)","12.3 upbm affinity estimate (log intensity, higher = more binding, comparable within an allelic series)","11.8 upbm affinity estimate (log intensity, higher = more binding, comparable within an allelic series)","13.3 upbm affinity estimate (log intensity, higher = more binding, comparable within an allelic series)","12.9 upbm affinity estimate (log intensity, higher = more binding, comparable within an allelic series)","10.7 upbm affinity estimate (log intensity, higher = more binding, comparable within an allelic series)","12.8 upbm affinity estimate (log intensity, higher = more binding, comparable within an allelic series)","12.5 upbm affinity estimate (log intensity, higher = more binding, comparable within an allelic series)","12.8 upbm affinity estimate (log intensity, higher = more binding, comparable within an allelic series)"
ACCACTTG,"12.8 upbm affinity estimate (log intensity, higher = more binding, comparable within an allelic series)","12.6 upbm affinity estimate (log intensity, higher = more binding, comparable within an allelic series)","13 upbm affinity estimate (log intensity, higher = more binding, comparable within an allelic series)","12.5 upbm affinity estimate (log intensity, higher = more binding, comparable within an allelic series)","11.8 upbm affinity estimate (log intensity, higher = more binding, comparable within an allelic series)","13.5 upbm affinity estimate (log intensity, higher = more binding, comparable within an allelic series)","13.1 upbm affinity estimate (log intensity, higher = more binding, comparable within an allelic series)","10.7 upbm affinity estimate (log intensity, higher = more binding, comparable within an allelic series)","12.6 upbm affinity estimate (log intensity, higher = more binding, comparable within an allelic series)","12.6 upbm affinity estimate (log intensity, higher = more binding, comparable within an allelic series)","12.7 upbm affinity estimate (log intensity, higher = more binding, comparable within an allelic series)"
GCACTTGA,"13.2 upbm affinity estimate (log intensity, higher = more binding, comparable within an allelic series)","12.8 upbm affinity estimate (log intensity, higher = more binding, comparable within an allelic series)","13.2 upbm affinity estimate (log intensity, higher = more binding, comparable within an allelic series)","12.6 upbm affinity estimate (log intensity, higher = more binding, comparable within an allelic series)","12.1 upbm affinity estimate (log intensity, higher = more binding, comparable within an allelic series)","13.9 upbm affinity estimate (log intensity, higher = more binding, comparable within an allelic series)","13.4 upbm affinity estimate (log intensity, higher = more binding, comparable within an allelic series)","11.4 upbm affinity estimate (log intensity, higher = more binding, comparable within an allelic series)",–,"13.1 upbm affinity estimate (log intensity, higher = more binding, comparable within an allelic series)",–
CCACTCAA,"12.5 upbm affinity estimate (log intensity, higher = more binding, comparable within an allelic series)","12.6 upbm affinity estimate (log intensity, higher = more binding, comparable within an allelic series)","13.1 upbm affinity estimate (log intensity, higher = more binding, comparable within an allelic series)","12.5 upbm affinity estimate (log intensity, higher = more binding, comparable within an allelic series)","11.8 upbm affinity estimate (log intensity, higher = more binding, comparable within an allelic series)","13.4 upbm affinity estimate (log intensity, higher = more binding, comparable within an allelic series)","13.1 upbm affinity estimate (log intensity, higher = more binding, comparable within an allelic series)","10.7 upbm affinity estimate (log intensity, higher = more binding, comparable within an allelic series)","12.6 upbm affinity estimate (log intensity, higher = more binding, comparable within an allelic series)","12.3 upbm affinity estimate (log intensity, higher = more binding, comparable within an allelic series)","12.7 upbm affinity estimate (log intensity, higher = more binding, comparable within an allelic series)"
AGTACTTA,"12.9 upbm affinity estimate (log intensity, higher = more binding, comparable within an allelic series)","12.6 upbm affinity estimate (log intensity, higher = more binding, comparable within an allelic series)","13.1 upbm affinity estimate (log intensity, higher = more binding, comparable within an allelic series)","12.5 upbm affinity estimate (log intensity, higher = more binding, comparable within an allelic series)","12 upbm affinity estimate (log intensity, higher = more binding, comparable within an allelic series)","13.8 upbm affinity estimate (log intensity, higher = more binding, comparable within an allelic series)","13.1 upbm affinity estimate (log intensity, higher = more binding, comparable within an allelic series)","11.2 upbm affinity estimate (log intensity, higher = more binding, comparable within an allelic series)","12.6 upbm affinity estimate (log intensity, higher = more binding, comparable within an allelic series)","12.8 upbm affinity estimate (log intensity, higher = more binding, comparable within an allelic series)","12.7 upbm affinity estimate (log intensity, higher = more binding, comparable within an allelic series)"
AAGTACTC,"12.7 upbm affinity estimate (log intensity, higher = more binding, comparable within an allelic series)","12.7 upbm affinity estimate (log intensity, higher = more binding, comparable within an allelic series)","13.1 upbm affinity estimate (log intensity, higher = more binding, comparable within an allelic series)","12.6 upbm affinity estimate (log intensity, higher = more binding, comparable within an allelic series)","11.8 upbm affinity estimate (log intensity, higher = more binding, comparable within an allelic series)","13.6 upbm affinity estimate (log intensity, higher = more binding, comparable within an allelic series)","13.2 upbm affinity estimate (log intensity, higher = more binding, comparable within an allelic series)","10.8 upbm affinity estimate (log intensity, higher = more binding, comparable within an allelic series)","12.7 upbm affinity estimate (log intensity, higher = more binding, comparable within an allelic series)","12.6 upbm affinity estimate (log intensity, higher = more binding, comparable within an allelic series)","12.8 upbm affinity estimate (log intensity, higher = more binding, comparable within an allelic series)"
CACTTGAG,"13.3 upbm affinity estimate (log intensity, higher = more binding, comparable within an allelic series)","12.9 upbm affinity estimate (log intensity, higher = more binding, comparable within an allelic series)","13.3 upbm affinity estimate (log intensity, higher = more binding, comparable within an allelic series)","12.8 upbm affinity estimate (log intensity, higher = more binding, comparable within an allelic series)","12.1 upbm affinity estimate (log intensity, higher = more binding, comparable within an allelic series)","14 upbm affinity estimate (log intensity, higher = more binding, comparable within an allelic series)","13.5 upbm affinity estimate (log intensity, higher = more binding, comparable within an allelic series)","11.3 upbm affinity estimate (log intensity, higher = more binding, comparable within an allelic series)",–,"13.2 upbm affinity estimate (log intensity, higher = more binding, comparable within an allelic series)",–
CACTTCAA,"12.4 upbm affinity estimate (log intensity, higher = more binding, comparable within an allelic series)","12.6 upbm affinity estimate (log intensity, higher = more binding, comparable within an allelic series)","13 upbm affinity estimate (log intensity, higher = more binding, comparable within an allelic series)","12.5 upbm affinity estimate (log intensity, higher = more binding, comparable within an allelic series)","11.6 upbm affinity estimate (log intensity, higher = more binding, comparable within an allelic series)",–,"13.1 upbm affinity estimate (log intensity, higher = more binding, comparable within an allelic series)","10.9 upbm affinity estimate (log intensity, higher = more binding, comparable within an allelic series)",–,"12.4 upbm affinity estimate (log intensity, higher = more binding, comparable within an allelic series)",–
ATACTTGA,"12.4 upbm affinity estimate (log intensity, higher = more binding, comparable within an allelic series)","12.6 upbm affinity estimate (log intensity, higher = more binding, comparable within an allelic series)","13 upbm affinity estimate (log intensity, higher = more binding, comparable within an allelic series)","12.5 upbm affinity estimate (log intensity, higher = more binding, comparable within an allelic series)","11.6 upbm affinity estimate (log intensity, higher = more binding, comparable within an allelic series)","13.5 upbm affinity estimate (log intensity, higher = more binding, comparable within an allelic series)","13.2 upbm affinity estimate (log intensity, higher = more binding, comparable within an allelic series)","10.7 upbm affinity estimate (log intensity, higher = more binding, comparable within an allelic series)",–,"12.3 upbm affinity estimate (log intensity, higher = more binding, comparable within an allelic series)",–
ACACTTCA,"12.3 upbm affinity estimate (log intensity, higher = more binding, comparable within an allelic series)","12.6 upbm affinity estimate (log intensity, higher = more binding, comparable within an allelic series)","13 upbm affinity estimate (log intensity, higher = more binding, comparable within an allelic series)","12.5 upbm affinity estimate (log intensity, higher = more binding, comparable within an allelic series)",–,"13.3 upbm affinity estimate (log intensity, higher = more binding, comparable within an allelic series)","13.1 upbm affinity estimate (log intensity, higher = more binding, comparable within an allelic series)","10.8 upbm affinity estimate (log intensity, higher = more binding, comparable within an allelic series)",–,"12.3 upbm affinity estimate (log intensity, higher = more binding, comparable within an allelic series)",–
ACTTGAGA,"12.3 upbm affinity estimate (log intensity, higher = more binding, comparable within an allelic series)","12.6 upbm affinity estimate (log intensity, higher = more binding, comparable within an allelic series)","12.9 upbm affinity estimate (log intensity, higher = more binding, comparable within an allelic series)","12.4 upbm affinity estimate (log intensity, higher = more binding, comparable within an allelic series)",–,–,"13.1 upbm affinity estimate (log intensity, higher = more binding, comparable within an allelic series)","10.7 upbm affinity estimate (log intensity, higher = more binding, comparable within an allelic series)",–,"12.2 upbm affinity estimate (log intensity, higher = more binding, comparable within an allelic series)",–
CACTTCAG,"12.4 upbm affinity estimate (log intensity, higher = more binding, comparable within an allelic series)","12.6 upbm affinity estimate (log intensity, higher = more binding, comparable within an allelic series)","12.9 upbm affinity estimate (log intensity, higher = more binding, comparable within an allelic series)","12.4 upbm affinity estimate (log intensity, higher = more binding, comparable within an allelic series)",–,"13.4 upbm affinity estimate (log intensity, higher = more binding, comparable within an allelic series)","13.1 upbm affinity estimate (log intensity, higher = more binding, comparable within an allelic series)","10.8 upbm affinity estimate (log intensity, higher = more binding, comparable within an allelic series)",–,"12.3 upbm affinity estimate (log intensity, higher = more binding, comparable within an allelic series)",–
